Measured values as given in PubChem BioAssay AID504332 (National Center for Advancing Translational Sciences (NCATS), 2011).
“And” between values parts separate entries of the source, which are not always exact repeats. Equal entries are not always repeated. Screen size: about 350,000 compounds; about 31,000 (8.9%) were called active. Another 15% or so got no clear call; they are omitted. Calls come from the whole dose curve; as a rule, active = well fitted inhibition curve with a large enough effect; inconclusive = small, poorly fitted or top-dose-only effect; inactive = no such curve, though single readings can be large or run the other way. The sample as a whole holds a higher share of actives than the screen did. Some structures have more than one record in an assay (separate samples or runs), and their calls can disagree.

target: Histone-lysine N-methyltransferase EHMT2 (Homo sapiens) (UniProt Q96KQ7); assay: qHTS Assay for Inhibitors of Histone Lysine Methyltransferase G9a; settings: G9a H3K9 monomethylation, AlphaScreen, 2 h; series mostly up to 59 µM; activity, negative = inhibition: at the top concentration; note: nearly all actives have a fitted effect of over 75% in size
Method in brief: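 Using a bead-based AlphaScreen, monomethylated H3K9 product from 2 h room-temperature reactions (G9a 20 nM, peptide 500 nM, SAM 20 uM) was detected with 0.5 ug/mL rabbit anti-H3K9me1 antibody.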
% is set by controls: 0 for no effect and ±100 for the full control effect; potency is the fitted concentration of half-maximal effect.

Sequence of Histone-lysine N-methyltransferase EHMT2 (Homo sapiens) (Q96KQ7 913-1193 limits assumed): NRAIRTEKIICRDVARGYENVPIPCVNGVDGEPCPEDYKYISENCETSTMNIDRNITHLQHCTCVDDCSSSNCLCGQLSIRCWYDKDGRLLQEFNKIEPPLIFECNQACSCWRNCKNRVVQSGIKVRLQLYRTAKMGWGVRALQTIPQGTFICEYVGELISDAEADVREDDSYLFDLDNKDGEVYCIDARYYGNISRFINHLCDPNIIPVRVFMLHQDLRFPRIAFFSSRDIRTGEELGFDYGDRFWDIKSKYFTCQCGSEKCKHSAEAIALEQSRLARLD

Compound | activity, negative = inhibition | Potency
COc1ccccc1N1CCN(c2ccc(=O)n(CC(=O)NCc3ccc(OC(C)C)cc3)n2)CC1 | -1.85% (inactive) | –
COC(=O)c1scc(-c2ccc(C)cc2)c1S(=O)(=O)Nc1cc(Cl)c(OC)cc1OC | -21% (inactive) | –
CN1CCN(Cc2c(O)ccc3c2oc(=O)c2ccccc23)CC1 | -28% [at 2.33 µM] (inactive) | –
CCN(/N=C/c1ccccc1)c1cc(=O)n(C)c(=O)[nH]1 | -16.6% (inactive) | –
O=C(Nc1cccc(-c2cccc(Cl)c2)c1)C1CCN(C2CCC2)CC1 | -4.3% [at 0.0925 µM] (inactive) | –
COc1ccccc1CN1CCN(Cc2cc(OC)c(OC)cc2OC)CC1 | – | 8.91 µM (active)
CCOc1ccc(NC(=O)c2cc(S(=O)(=O)N3CCCC3)c[nH]2)cc1 | -25.3% (inactive) | –
COc1cccc(CNS(=O)(=O)c2ccc3c(c2)CC(C)N3C(C)=O)c1 (centres undefined) | 3.98% [at 102 µM] (inactive) | –
Oc1c(CN2CCCC2)cc(COCc2ccccc2)c2cccnc12 | -18% [at 12.7 µM] (inactive) | –
CCOC(=O)c1ccc(Nc2cc(C)nc3nc(C)nn23)cc1 | – | 79.4 µM (active)
O=C(c1cccs1)N1CCC(c2nc3ccccc3s2)CC1 | – | 39.8 µM (active)
Cc1cccc(C(C)C)c1NC(=O)COC(=O)C1CC(=O)N(Cc2ccccc2)C1 (centres undefined) | 7.15% [at 0.501 µM] (inactive) | –
CC(=O)c1ccc(S(=O)(=O)NCCC(=O)N2CCN(c3ccccn3)CC2)cc1 | -0.0681% [at 12.7 µM] (inactive) | –
CCN(C(=O)CSc1nc(N)cc(=O)[nH]1)C1CCS(=O)(=O)C1 (centres undefined) | 6.8% [at 12.7 µM] (inactive) | –
COc1cc2c(=O)c(S(=O)(=O)c3ccc(C(C)C)cc3)cn(Cc3ccccc3C)c2cc1OC | -33.9% (inactive) | –
O=C(Nc1ccccc1)N1CCN(C2c3ccccc3-c3ccccc32)CC1 | 9.14% [at 102 µM] (inactive) | –
CCOc1cc(-c2cc(-c3ccc(NC(C)=O)cc3)nc(N)c2C#N)ccc1O | 11.7% (inactive) | –
CCN(CCCNC(=O)CSc1cc(=O)n(C)c2cc(Cl)ccc12)c1cccc(C)c1 | – | 17.8 µM (active)
CN=C1S/C(=C\c2c(OC)cc(OC)cc2OC)C(=O)N1C | -4.41% [at 102 µM] (inactive) | –
O=C1[C@@H]2C(Cc3ccc(O)cc3)NC3(C(=O)Nc4ccc(F)cc43)[C@@H]2C(=O)N1c1ccc(F)cc1 (some centres undefined) | -37.6% [at 12.7 µM] (inactive) | –
O=S(=O)(c1ccc(SCc2ccccc2)nc1)N1CCCCCC1 | -5.2% [at 12.7 µM] (inactive) | –
CC(=O)c1c(C)n(S(=O)(=O)c2ccc(Cl)cc2)c2ccc(NS(=O)(=O)c3ccc(Cl)cc3)cc12 | -47.6% (inactive) | –
CCC(=O)N1c2ccc(S(=O)(=O)NCc3ccco3)cc2CC1C (centres undefined) | -12.6% (inactive) | –
COc1ccc(Cl)cc1C(=O)NNC(=S)NC1CCCC1 | 16.1% [at 102 µM] (inactive) | –

Compound | activity, negative = inhibition | Potency
C/C(=N\NC(=O)c1nc(C)cc(C)n1)c1ccccc1 | 5.99% (inactive) | –
CCCc1[nH]nc2c1C(c1c(C)nn(-c3ccccc3)c1Cl)C(C#N)=C(N)O2 (centres undefined) | -26.6% [at 12.7 µM] (inactive) | –
CCOc1ccc(CNC(=O)C2CCN(c3nnc(-n4cccc4CNc4ccc(C)cc4)s3)CC2)cc1OC | -7.99% (inactive) | –
O=S(=O)(NCc1ccc(Cl)cc1Cl)c1cccs1 | 14.7% [at 0.501 µM] (inactive) | –
COC(=O)c1nc(NC(=O)c2ccccc2)n[nH]1 | -8.15% [at 12.7 µM] (inactive) | –
O=C(/C=C/c1ccc(Cl)cc1Cl)c1cccnc1 | – | 8.91 µM (active)
CCCCNC(=O)CSc1nc2ccc(NC(=O)CSc3nnc(N)s3)cc2s1 | – | 2 µM (active)
COc1ccccc1-c1nn(Cc2ccccc2)cc1C(=O)N1CCN(c2ncccn2)CC1 | 21.8% [at 12.7 µM] (inactive) | –
COc1ccc(NC(=O)CCCN2C(=O)C(c3ccccc3)Oc3cccnc32)cc1 (centres undefined) | -1.84% (inactive) | –
O=C(CCCl)Nc1ccc(S(=O)(=O)NCc2ccco2)cc1 | -13% (inactive) | –
CCN(CC(=O)Nc1ccccc1C(F)(F)F)C(=O)CSCc1c(C)noc1C | 9.18% [at 0.501 µM] (inactive) | –
Cc1oc2c(c1C(=O)Nc1ccc(F)c(F)c1)C1=NCCN1C=N2 | 6.48% (inactive) | –
COc1ccc(C2=NS(=O)(=O)N(C)C(C(=O)NC(C)c3ccccc3)=C2)cc1 (centres undefined) | – | inactive and 14.1 µM (active)
CCOc1ccc(C(=O)NCCCN2CCCC2=O)cc1 | -47.7% (inactive) | –
CC1CN(C(=O)COC(=O)c2cccc(NS(=O)(=O)c3ccccc3)c2)CC(C)O1 (centres undefined) | 3.95% [at 0.501 µM] (inactive) | –
Cc1ccc(CC2(O)CCN(CCOc3ccc(O)cc3)CC2)cc1 | 31.1% (inactive) | –
Cc1ccccc1Nc1nc(N)nc(CN2CCN(c3ccccn3)CC2)n1 | -45.5% [at 12.7 µM] (inactive) | –
CCOC(=O)C1=C(O)/C(=C/c2cc(C)n(-c3ccccc3)c2C)N=C1C | – | 50.1 µM (active)
CCOC(=O)N1CCN(CC(=O)n2c(C)c(C)c3ccccc32)CC1 | – | 12.6 µM (active)
COc1cc(OC)cc(-c2nc3nc(C)c(CCC(=O)Nc4ccccc4)c(C)n3n2)c1 | -2.91% (inactive) | –
CCN(CC)c1ccc(S(=O)(=O)N2CCCCC2)cc1NC(=O)C1=COCCO1 | -30.4% [at 102 µM] (inactive) | –
CN(CC(=O)Nc1ccc(Cl)cc1)C(=O)CNC(=O)c1ccc2ccccc2c1 | 86.3% [at 102 µM] (inactive) | –
O=C(NCCS(=O)(=O)N1CCN(c2ccc(F)cc2)CC1)c1ccccc1Br | 2.38% (inactive) | –
CCOC(=O)Cn1c(CN(Cc2ccccc2)Cc2ccccc2)nc2c1c(=O)[nH]c(=O)n2C | 37.9% (inactive) | –

Compound | activity, negative = inhibition | Potency
COc1ccccc1OCc1nc2ccccc2s1 | 17.1% [at 12.7 µM] (inactive) | –
CCOc1ccc2oc(C(=O)N(CC)CC(=O)Nc3ccc(NC(C)=O)cc3)c(C)c2c1 | -40.2% [at 12.7 µM] (inactive) | –
O=C(NCCCN1CCOCC1)c1cc(-c2ccccc2F)no1 | 20.4% [at 102 µM] (inactive) | –
C/C(=N\Nc1ncc(Cl)cc1Cl)c1cccs1 | -2.14% [at 102 µM] (inactive) | –
O=C(CSc1nc2ccccc2[nH]1)N/N=C/C=C\c1ccccc1[N+](=O)[O-] | -16.6% (inactive) | –
CC(=O)NS(=O)(=O)c1ccc(NC(=S)NC(=O)C(C)(C)C)cc1 | -14.5% [at 0.501 µM] (inactive) | –
COc1ccc(C2C3=C(CCCC3=O)N(CC(=O)O)C3=C2C(=O)CCC3)cc1 | -19% [at 102 µM] (inactive) | –
O=C(c1ccc(Cl)c([N+](=O)[O-])c1)N1CCN(c2ccccc2)CC1 | -43.7% [at 102 µM] (inactive) | –
COc1ccc(C(=O)CSc2nnc(COc3ccccc3)n2Cc2ccco2)cc1 | – | 50.1 µM (active)
CN1CCN(C(=O)CCc2nc(-c3ccc(Cl)cc3)no2)CC1 | 0.644% [at 102 µM] (inactive) | –
CCc1cc2c(cc3c(=O)n(CC(=O)N4CCN(c5cc(Cl)ccc5C)CC4)nc(CC)n32)s1 | -1.08% (inactive) | –
CCOc1ccc(CNC(=O)C2CCCN(S(=O)(=O)N(CC)c3ccc(OCC)cc3)C2)cc1 (centres undefined) | -17.3% (inactive) | –
COc1ccc(-c2onc(C)c2C)cc1S(=O)(=O)NCCc1ccccc1 | 4.98% (inactive) | –
CCOc1ccc(C(O)Cn2c(=N)n(CCN3CCCCC3)c3ccccc32)cc1 (centres undefined) | – | 50.1 µM (active)
Oc1ccc2nc(Cc3ccccc3)[nH]c2c1 | -45.3% [at 12.7 µM] (inactive) | –
COc1cccc(N2CCN(S(=O)(=O)c3cc(Br)cc4c3N(C(=O)C3CC3)CC4)CC2)c1 | – | 7.94 µM (active)
Cc1c(NC(=O)Nc2ccccc2)cccc1[N+](=O)[O-] | 15.3% [at 102 µM] (inactive) | –
COc1cc(OC)cc(C(=O)NCC(=O)N2CCCCCCC2)c1 | 12.1% [at 12.7 µM] (inactive) | –
c1ccc(-n2ncc(-c3nn[nH]n3)n2)cc1 | – | 50.1 µM (active)
Cc1cc(NS(=O)(=O)c2ccc(NC(=O)c3cccnc3)cc2)nc(C)n1 | 2.52% [at 102 µM] (inactive) | –
CCOC(=O)c1ccc(N2C(=O)c3n[nH]c(-c4ccco4)c3C2c2ccc(O)cc2)cc1 (centres undefined) | – | 17.8 µM (active)
Cc1csc(NC(=O)c2ccc(-c3ccc(Cl)cc3Cl)o2)n1 | 2.91% (inactive) | –
CCOC(=O)c1cc2c(=O)n3ccccc3nc2n(Cc2ccco2)c1=NC(=O)c1ccc(F)cc1 | 9.03% (inactive) | –
O=C1Nc2ccc(Br)cc2/C1=N/N=C/C1=C(N2CCOCC2)C(=C\c2ccccc2)/CC1 | – | 12.6 µM (active)

Compound | activity, negative = inhibition | Potency
O=c1cnnc(Nc2ccccc2)[nH]1 | 14.3% [at 102 µM] (inactive) | –
Cc1ccccc1NC(=O)Cn1c(=O)n(CCc2ccccc2)c(=O)c2ccccc21 | 3.53% (inactive) | –
CCCC(=O)C1=C(N(C)c2ccccc2)CC(C)(C)C(C(=O)OC)C1=O (centres undefined) | -30.5% (inactive) | –
O=C(C1Cc2ccccc2CN1C(=O)c1ccco1)N1CCN(c2ccccc2)CC1 (centres undefined) | -27.1% (inactive) | –
COc1ccc2oc(=O)cc(CN3CCOCC3)c2c1 | 20.4% [at 0.501 µM] (inactive) | –
COc1cccc(-n2ccn(CC(=O)NCc3ccc(C)cc3)c(=O)c2=O)c1 | 0.48% (inactive) | –
CC1=C(C(=O)N2CCN(c3cccc(C(F)(F)F)c3)CC2)C2(CCCCC2)OC1=O | -38.2% (inactive) | –
COc1ccc(OCc2cn3c(C)cc(C)nc3n2)cc1 | 2.35% [at 102 µM] (inactive) | –
COc1ccc(CCNc2ncnc3onc(-c4ccc(Cl)cc4)c23)c(OC)c1 | 5.46% (inactive) | –
Cc1ccc(NC(=S)Nc2ncccc2C)c(C)c1 | – | 31.6 µM (active)
CCc1ccccc1N1C(=O)C2C3CC(=O)C(c4ccccc43)C2C1=O (centres undefined) | 19.2% [at 102 µM] (inactive) | –
CC(C)OCCCNc1nc2c(c(=O)n(Cc3ccccc3F)c(=O)n2C)n1C | – | 22.4 µM (active)
CCc1cc(C(=O)Nc2nnc(C3CC3)s2)sc1C | 5.21% [at 12.7 µM] (inactive) | –
O=C(CSc1ccc(-c2ccccn2)nn1)Nc1ccccc1 | -8.09% [at 102 µM] (inactive) | –
CCOc1cc(-c2noc(CCC(=O)N3CCOCC3)n2)ccc1OC | -5.03% [at 102 µM] (inactive) | –
COc1cc(/C=N/Nc2ccc(C)cc2)cc(Br)c1O | – | 3.98 µM (active)
O=C(c1ccc2c(c1)N(Cc1ccccc1)C(=O)c1ccccc1S2(=O)=O)N1CCCC1 | -26.6% (inactive) | –
Cc1ccc(C2Nc3cccc4cccc(c34)N2)cc1 | – | 10 µM (active)
COc1ccc(CCNC(=O)CCc2ccccc2O)cc1OC | 7.03% [at 0.501 µM] (inactive) | –
COC(=O)C1=C(O)/C(=C/c2ccc(OCC(=O)Nc3ccccc3)cc2)N=C1C | 82.1% [at 102 µM] (inactive) | –
Cc1cc(C)cc(NC(=O)CSc2nc3nccnc3c(=O)n2CCc2c[nH]c3ccccc23)c1 | 0.37% (inactive) | –
CCCCC(=O)OC1=CN(Cc2ccccc2)S(=O)(=O)c2ccccc21 | 111% (inactive) | –
